# Screening data: PubChem, The Scripps Research Institute Molecular Screening Center
# TTR transcr act: activators of transthyretin transcription; SH-SY5Y TTR promoter Gaussia luciferase, luminescence; 100% = recombinant luciferase protein wells; 1.3% of 92,000 active; activation, % at 16.7 µM; AID 1117267;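 active = activation above the mean of all tested compounds plus 3 SD, cut at about 9.5% in these data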;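 also: cells exposed to compounds for one day before reading; 0% = median of all test compound wells on the plate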
# HuH7 TTR inh: decreases TTR transcription in HuH7 cells in activator counter-screen. HuH7 TTR promoter-Gaussia luciferase reporter, luminescence. AID 1117279. shares compounds with TTR transcr act. inhibition, % at 16.7 µM. 4% of 1,100 active;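 active = average inhibition above the solvent-only control wells' mean plus 3 SD, cut at about 15% in these data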;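 also: 0% = cells with DMSO only and 100% = cells with inhibitor control FD; inhibitors lower well luminescence so higher value means more inhibition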
# TTR up confirm: human TTR transcription activation, confirmation. shares compounds with TTR transcr act. SHSY5Y TTR promoter Gaussia luciferase, luminescence; 100% = purified Lucia enzyme wells, no cells. activation, % at 16.7 µM. 1,100 tested, under 10 active. AID 1117280;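 active = mean activation above a set limit taken from the earlier primary screen, cut at about 11% in these data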;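 also: 0% = DMSO-treated cells and 100% = recombinant Lucia luciferase without cells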
# Numbers without * were called inactive. This excerpt belongs to a sample that is enriched for hits.
SMILES,TTR transcr act,others
CCCOc1ccc(C2C(C(=O)c3ccco3)=C(O)C(=O)N2CCCn2ccnc2)cc1OC (stereo not given),-3,
O=C(NCc1ccco1)C(c1ccccc1)N(CC1CCCO1)C(=O)Cn1nnc2ccccc21 (stereo not given),6,
O=C(CN(Cc1ccco1)Cc1cccs1)N1CCN(S(=O)(=O)c2cccc(F)c2)CC1,-1,
Cn1c(=O)c2c(nc(N3CCN(c4ccc([N+](=O)[O-])cc4)CC3)n2C)n(C)c1=O,-1,
Cc1cccc(C(=O)Nc2nc3ncccn3c2-c2ccc(C(F)(F)F)cc2)c1,0,
O=C(NCc1nnc2c3ccccc3c(-c3ccccc3)nn12)c1ccccc1Cl,14*,HuH7 TTR inh=-6;TTR up confirm=0
COc1cc(NC(=S)N(C)CCC#N)c(OC)cc1Cl,11*,HuH7 TTR inh=-6;TTR up confirm=-1
COc1cc(CCC(=O)OCC(=O)Nc2c(C)cc(C)cc2C)cc(OC)c1OC,2,
CC12CN(C(=O)c3ccc([N+](=O)[O-])cc3)CC(C)(CN(C(=O)c3ccc([N+](=O)[O-])cc3)C1)C2=O,-1,
Cc1ccccc1-c1noc(-c2ccccc2C(=O)NCC2CCCO2)n1 (stereo not given),6,
CCn1c(=O)c([N+](=O)[O-])c(NCCc2ccc(OC)c(OC)c2)c2ccccc21,-2,
O=C(NC1CCCCN(Cc2ccc(Cl)cc2)C1=O)c1ccc(COc2ccccc2)cc1 (stereo not given),2,
COC(=O)[C@@]1(Cc2ccccc2)[C@H]2C(=O)N(C)C(=O)[C@H]2[C@H]2CN=C(SCC(=O)c3ccccc3)N21,0,
Cc1ccccc1CN1CCCCC(NC(=O)c2ccc(N(C)C)cc2)C1=O (stereo not given),13*,HuH7 TTR inh=11;TTR up confirm=-1
CN1CCCC1=Nc1ccccc1,-1,
C[C@H](CO)N1C[C@H](C)[C@@H](CN(C)C(=O)NC2CCCC2)Oc2cc(Br)ccc2S1(=O)=O,18*,HuH7 TTR inh=-10;TTR up confirm=2
CCCC1CCC2(CC1)CCC2OC(=S)NCc1cccc(OC)c1 (stereo not given),1,
CC(C)(C)[C@@H]1/C(=C/C2CC2)N2C(=O)C[C@@H](c3ccccc3)N=C2N1Cc1ccc2c(c1)OCO2,-2,
CC1CCCC(NC(=O)COC(=O)Cc2ccc(Cl)cc2)C1C (stereo not given),0,
Cc1cc(C(=O)O)c(C)o1,1,
Cc1cc(C)n(C(C)CC(=O)N2CCc3ccccc32)n1 (stereo not given),1,
O=C(Nc1ccc(F)cc1)OCc1cn(Cc2ccccc2Cl)nn1,1,
Nc1sccc1C(=O)c1ccccc1,9.9*,HuH7 TTR inh=-6;TTR up confirm=-1
CCN1C(=O)[C@H]2[C@@H](c3ccc(OC)cc3)N3C(=O)CN(Cc4ccccc4)C(=O)[C@@]3(Cc3ccccc3)[C@H]2C1=O,5,
Cc1ccc(CNC(=O)O[C@H]2CC[C@@]34CCCN3C(=O)CCC[C@H]4C2)cc1,0,
SMILES,TTR transcr act,others
O=C(CNC(=O)c1ccco1)OCc1ccccc1Cl,11*,HuH7 TTR inh=-10;TTR up confirm=0
CCOc1ccc(S(=O)(=O)N2CCN(C(=O)Cc3ccc(S(=O)(=O)N4CCOCC4)s3)CC2)cc1,3,
Cn1c(O)c(N=NC(=N)N)c2ccccc21,17*,
CC(=O)C1=CCN(C)CC1,2,
COc1ccc2c(-c3ccc(S(N)(=O)=O)cc3)c(-c3ccc(S(C)(=O)=O)cc3)sc2c1,-1,
Cc1ccc(-c2cc(C(=O)N/N=C/C=C/c3ccccc3)n[nH]2)s1,13*,HuH7 TTR inh=-32;TTR up confirm=0
O=C(COc1ccc(Br)cc1)N1CCN(c2ncccn2)CC1,6,
CCOc1cc(C(=O)NCCCNC(=O)c2cc(OCC)c(OCC)c(OCC)c2)cc(OCC)c1OCC,12*,HuH7 TTR inh=-29;TTR up confirm=0
C[C@@H]1CCN(C2CC2)S(=O)(=O)c2c(cccc2N2CCC[C@@H]2CO)O1,-2,
COc1ccc(C2(C)NC(=O)N(CC(=O)Nc3ccc4c(c3)OCO4)C2=O)cc1OC (stereo not given),15*,HuH7 TTR inh=-12;TTR up confirm=1
Cc1ccc2nc3sc(C(=O)N4CCN(C)CC4)cc3cc2c1,0,
COC(=O)[C@]12C[C@H](CC(=O)N3CCN(C(=O)C4CC4)CC3)C(=O)N(Cc3ccc(Cl)cc3Cl)C1=C[C@H](C1CCCC1)O[C@@H]2C,2,
COc1ccc(-c2cn(Cc3ccc(C(=O)c4ccccc4)cc3)nn2)cc1,-6,
COc1ccc(NC(=O)CC2SC(N3CCCC3)=NC2=O)cc1Cl (stereo not given),6,
Nn1c(SCC(=O)Nc2ccc3c(c2)OCO3)nncc1=O,-2,
CCC(C)[C@H](NC(=O)[C@@H]1CSC2c3ccccc3C(=O)N21)C(=O)NC1CCCC1 (stereo not given in full),-1,
COC(=O)[C@]12C[C@H](CC(=O)N3CCN(C(=O)c4ccco4)CC3)C(=O)N(Cc3ccco3)C1=C[C@H](COCc1ccccc1)O[C@@H]2C,3,
COc1ccc(C(=O)N2CCN(C(=O)C3COc4ccccc4O3)CC2)cc1 (stereo not given),0,
CC(C)(C)OC(=O)N1CCC(N[C@@H](Cc2c[nH]c3ccccc23)C(=O)NCCc2c[nH]c3ccccc23)(C(=O)NC2CCCCC2)CC1,-2,
CCOC(=O)c1c(-c2ccc(-c3ccccc3)cc2)csc1NC(=O)CCN1CCOCC1,-2,
c1cc2c(cc1C1=Nn3c(nnc3C3CCCCC3)SC1)OCO2,9.9*,HuH7 TTR inh=30*;TTR up confirm=-1
O=C(OCC#CCSc1nnc(-c2cccc3ccccc23)o1)c1ccccc1F,2,
Cc1ccc2nc(NC(=O)c3ccc4c(c3)OCO4)sc2c1,-1,
CC(C)(C)OC(=O)N(Cc1ccccc1)Cc1ccccc1OCc1ccc(NC(=O)C2CCC2)cc1,2,
